# In PubChem BioAssay (Tox21):
# Several values for one entry are separate records, joined by “and”; a condition that tells them apart may be missing. Equal values may be shown once. Records with an inconclusive call do not appear. Where a call stands in place of a potency, no number is given. Activity calls are given as the source filed them. Unless noted, calls come from the whole dose curve; as a rule, active = well fitted curve in the direction sought with a large enough effect in the repeat runs; inconclusive = weak or mixed curves; inactive = no such curve, though single readings can be large; an effect the other way counts as inactive or inconclusive.
# Legend:
# [1] = molecular target: Aryl hydrocarbon receptor (Homo sapiens) (UniProt P35869); experiment: qHTS assay to identify small molecule that activate the aryl hydrocarbon receptor (AhR) signaling pathway (AID 743085); note: nearly all actives have a fitted effect of over 15% in size; note: potency is the fitted concentration of half-maximal effect;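 for activation: HG2L7.5c1 human HepG2 liver cells with stably integrated DRE-driven firefly reporter; series mostly up to about 70 µM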
# Aryl hydrocarbon receptor (Homo sapiens), sequence (P35869 whole entry, looked up): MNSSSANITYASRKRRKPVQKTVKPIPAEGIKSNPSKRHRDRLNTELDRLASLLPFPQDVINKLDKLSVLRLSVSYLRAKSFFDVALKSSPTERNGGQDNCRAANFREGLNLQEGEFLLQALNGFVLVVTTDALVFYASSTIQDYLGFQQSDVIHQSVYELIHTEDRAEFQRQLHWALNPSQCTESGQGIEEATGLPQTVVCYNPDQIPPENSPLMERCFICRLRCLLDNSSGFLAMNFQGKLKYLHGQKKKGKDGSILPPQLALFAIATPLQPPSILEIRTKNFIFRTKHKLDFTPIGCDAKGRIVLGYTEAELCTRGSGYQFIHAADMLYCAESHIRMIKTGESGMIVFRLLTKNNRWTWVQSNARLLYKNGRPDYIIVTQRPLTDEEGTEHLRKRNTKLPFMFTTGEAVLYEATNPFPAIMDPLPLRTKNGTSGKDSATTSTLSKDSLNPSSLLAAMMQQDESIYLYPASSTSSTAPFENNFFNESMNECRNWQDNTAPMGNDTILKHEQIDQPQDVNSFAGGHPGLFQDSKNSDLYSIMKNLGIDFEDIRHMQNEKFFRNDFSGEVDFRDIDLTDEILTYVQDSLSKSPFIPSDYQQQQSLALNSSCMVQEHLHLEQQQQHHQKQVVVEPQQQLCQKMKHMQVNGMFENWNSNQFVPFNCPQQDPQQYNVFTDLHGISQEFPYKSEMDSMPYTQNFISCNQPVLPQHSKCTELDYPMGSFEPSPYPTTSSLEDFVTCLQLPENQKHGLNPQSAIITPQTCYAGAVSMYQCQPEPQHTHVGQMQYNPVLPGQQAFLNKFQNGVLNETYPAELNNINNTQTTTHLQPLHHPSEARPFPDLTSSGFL
# How it was run: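 Compounds were tested in HepG2 hepatocellular carcinoma cells harbouring a stably integrated luciferase gene under control of 20 DREs. Increased reporter signal after 24 h treatment at 37C was taken as AhR activation.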
# [2] = qHTS assay to identify small molecule that activate the aryl hydrocarbon receptor (AhR) signaling pathway - cell viability counter screen (AID 743086); note: nearly all actives have a fitted effect of over 45% in size; note: potency is the fitted concentration of half-maximal effect
# How it was run: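 HepG2-AhR-luc (HG2L7.5c1) cells, 4000/well, treated 24 h at 37 C with compound; viability measured as CellTiter-Fluor fluorescence after 30 min in the same wells as the luciferase read.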
# [3] = molecular target: Peroxisome proliferator-activated receptor gamma (Homo sapiens) (UniProt P37231); experiment: qHTS assay to identify small molecule agonists of the peroxisome proliferator-activated receptor gamma (PPARg) signaling pathway (AID 743094; active = well fitted activation curve with a large enough effect in the signal ratio in the repeat runs, not every such curve was filed as active; the % refers to the signal ratio)
# Peroxisome proliferator-activated receptor gamma (Homo sapiens), sequence (P37231 whole entry, looked up): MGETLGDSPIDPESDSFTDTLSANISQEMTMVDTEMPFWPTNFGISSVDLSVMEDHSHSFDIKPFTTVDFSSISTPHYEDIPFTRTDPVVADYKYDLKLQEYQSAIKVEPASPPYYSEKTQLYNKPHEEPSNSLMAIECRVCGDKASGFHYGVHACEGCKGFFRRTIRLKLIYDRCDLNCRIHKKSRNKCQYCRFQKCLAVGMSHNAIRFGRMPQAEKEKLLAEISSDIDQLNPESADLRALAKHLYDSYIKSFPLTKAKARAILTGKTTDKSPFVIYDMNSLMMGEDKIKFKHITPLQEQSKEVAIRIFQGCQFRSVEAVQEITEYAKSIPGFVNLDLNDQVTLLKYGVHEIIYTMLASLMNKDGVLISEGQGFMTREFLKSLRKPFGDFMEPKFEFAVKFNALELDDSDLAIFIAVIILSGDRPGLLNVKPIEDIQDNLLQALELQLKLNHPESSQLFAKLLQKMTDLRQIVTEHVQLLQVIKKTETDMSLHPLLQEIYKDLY
# How it was run: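 Beta-lactamase FRET fluorescence was the read-out after a 1 h room-temperature substrate step, following 17 h compound treatment at 37C of HEK293H cells expressing a UAS-driven bla reporter responsive to PPARg.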
# [4] = molecular target: Peroxisome proliferator-activated receptor gamma (Homo sapiens) (UniProt P37231); experiment: qHTS assay to identify small molecule antagonists of the peroxisome proliferator-activated receptor gamma (PPARg) signaling pathway (AID 743191; calls by dose curve; note: nearly all actives have a fitted effect of over 30% in size; note: potency is the fitted concentration of half-maximal effect)
# How it was run: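 GeneBLAzer PPARg UAS-bla HEK293H cells, 5 h post-plating, exposed to compounds 17 h at 37C. LiveBLAzer B/G FRET substrate added for 1 h at room temperature; beta-lactamase reporter read by fluorescence intensity.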
# [5] = qHTS assay to identify small molecule antagonists of the peroxisome proliferator-activated receptor gamma (PPARg) signaling pathway - cell viability counter screen (AID 743194); settings: Potency: co-treated with 50 nM rosiglitazone unless noted; note: nearly all actives have a fitted effect of over 55% in size; note: potency is the fitted concentration of half-maximal effect
# How it was run: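 Cytotoxicity counter screen in PPARg-bla HEK293H cells, same wells as reporter assay. Compounds plus 50 nM rosiglitazone (final) for 17 h at 37 C, then viability read by CellTiter-Glo luminescence.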
# [6] = qHTS assay for small molecule agonists of the antioxidant response element (ARE) signaling pathway - cell viability counter screen (AID 743203; calls by dose curve; note: nearly all actives have a fitted effect of over 55% in size; note: potency is the fitted concentration of half-maximal effect)
# How it was run: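 HepG2 cells carrying ARE-driven beta-lactamase; 2,000 cells/well; 5 hrs plating; compound pinned from DMSO; 16 hrs 37C/5% CO2; CellTiter-Glo added; 30 min RT; luminescence.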
# [7] = qHTS assay for small molecule activators of the heat shock response signaling pathway - cell viability counter screen (AID 743209); note: nearly all actives have a fitted effect of over 50% in size; note: potency is the fitted concentration of half-maximal effect
# How it was run: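 Luminescence from CellTiter-Glo, added after the beta-lactamase FRET read, gave the viability signal. Cells were HSE-bla HeLa treated with DMSO-dissolved compounds for 5 h at 37 C following overnight plating.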
# [8] = qHTS assay to identify small molecule agonists of the peroxisome proliferator-activated receptor delta (PPARd) signaling pathway - cell viability counter screen (AID 743211); note: nearly all actives have a fitted effect of over 55% in size; note: potency is the fitted concentration of half-maximal effect
# How it was run: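 Counter screen for cytotoxicity run in parallel with the PPARd reporter screen. Beta-lactamase reporter HEK293H cells exposed to compounds 17 h; ATP-based CellTiter-Glo luminescence quantified viability.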
# [9] = qHTS assay to identify small molecule antagonists of the farnesoid-X-receptor (FXR) signaling pathway - cell viability counter screen (AID 743221; active = well fitted cell-killing curve with a large enough effect in the repeat runs, not every such curve was filed as active; note: nearly all actives have a fitted effect of over 50% in size)
# How it was run: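 Multiplexed counter screen: viability of FXR-bla HEK 293T cells under agonist stimulation by chenodeoxycholic acid (50 uM, final) and test compound for 16 h at 37 C, measured by CellTiter-Glo luminescence in the reporter wells.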
# [10] = molecular target: Vitamin D3 receptor (Homo sapiens) (UniProt P11473); experiment: qHTS assay to identify small molecule agonists of the vitamin D receptor (VDR) signaling pathway (AID 743222; calls by dose curve)
# Vitamin D3 receptor (Homo sapiens), sequence (P11473 whole entry, looked up): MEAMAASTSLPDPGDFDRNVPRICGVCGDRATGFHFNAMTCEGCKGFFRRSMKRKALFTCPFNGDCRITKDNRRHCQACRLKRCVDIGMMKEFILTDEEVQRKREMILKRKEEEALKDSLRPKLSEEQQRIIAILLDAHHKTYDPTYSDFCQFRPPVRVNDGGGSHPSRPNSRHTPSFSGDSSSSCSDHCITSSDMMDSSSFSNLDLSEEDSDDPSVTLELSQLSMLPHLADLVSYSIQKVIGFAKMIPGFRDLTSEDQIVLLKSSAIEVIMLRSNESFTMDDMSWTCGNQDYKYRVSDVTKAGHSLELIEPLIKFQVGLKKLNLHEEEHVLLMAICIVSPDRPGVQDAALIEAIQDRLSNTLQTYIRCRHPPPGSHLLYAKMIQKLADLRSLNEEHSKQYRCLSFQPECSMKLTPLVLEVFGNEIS
# How it was run: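 VDR-bla cells, 2,000/well; 4 h preincubation 37C; cpd (DMSO) 16 h; LiveBLAzer B/G substrate 2 h RT; fluorescence intensity read.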
# [11] = qHTS assay to identify small molecule agonists of the vitamin D receptor (VDR) signaling pathway - cell viability counter screen (AID 743224); note: nearly all actives have a fitted effect of over 50% in size; note: potency is the fitted concentration of half-maximal effect
# How it was run: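 Luminescence from CellTiter-Glo, read after 30 min at room temperature, reports viability of VDR-bla cells treated with compounds for 16 h at 37C in the wells used for the beta-lactamase FRET read.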
# [12] = molecular target: Peroxisome proliferator-activated receptor delta (Homo sapiens) (UniProt Q03181); experiment: qHTS assay to identify small molecule agonists of the peroxisome proliferator-activated receptor delta (PPARd) signaling pathway (AID 743212; calls by dose curve)
# Peroxisome proliferator-activated receptor delta (Homo sapiens), sequence (Q03181 whole entry, looked up): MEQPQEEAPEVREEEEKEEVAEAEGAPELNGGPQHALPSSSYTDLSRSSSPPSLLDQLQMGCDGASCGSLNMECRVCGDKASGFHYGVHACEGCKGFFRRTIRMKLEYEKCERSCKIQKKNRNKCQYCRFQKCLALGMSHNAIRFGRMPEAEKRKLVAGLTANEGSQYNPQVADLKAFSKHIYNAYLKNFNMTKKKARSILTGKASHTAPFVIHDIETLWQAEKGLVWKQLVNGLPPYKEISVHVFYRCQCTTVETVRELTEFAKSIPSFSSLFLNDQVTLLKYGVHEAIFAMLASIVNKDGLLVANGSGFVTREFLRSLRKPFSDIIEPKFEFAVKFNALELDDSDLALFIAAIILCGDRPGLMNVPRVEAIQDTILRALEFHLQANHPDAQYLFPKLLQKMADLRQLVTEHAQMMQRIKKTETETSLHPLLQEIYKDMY
# How it was run: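 Quantitative high-throughput agonist screen in a HEK293H beta-lactamase reporter line under UAS control. Compounds in DMSO, at 37 C. Fluorescence read after 2 h with FRET substrate at room temperature.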
# [13] = qHTS assay to identify small molecule antagonists of the peroxisome proliferator-activated receptor delta (PPARd) signaling pathway - cell viability counter screen (AID 743213); note: nearly all actives have a fitted effect of over 50% in size
# How it was run: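 HEK293H PPARd UAS-bla cells, 5 h pre-incubation, compound + L165041 300 nM final, 17 h 37 C; B/G FRET substrate 2 h RT; then CellTiter-Glo 30 min RT, luminescence.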
# [14] = molecular target: Peroxisome proliferator-activated receptor delta (Homo sapiens) (UniProt Q03181); experiment: qHTS assay to identify small molecule antagonists of the peroxisome proliferator-activated receptor delta (PPARd) signaling pathway (AID 743215; active = well fitted inhibition curve with a large enough effect in the signal ratio in the repeat runs, not every such curve was filed as active; the % refers to the signal ratio;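 note: cells stimulated with agonist L165041 at 300 nM final during compound exposure; series mostly up to about 62 µM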)
# How it was run: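 Read-out is beta-lactamase FRET fluorescence, measured 2 h after substrate addition at room temperature. Beforehand, UAS-bla HEK293H cells carrying the PPARd reporter were exposed to compounds with L165041 at 300 nM final for 17 h at 37 C.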
# [15] = qHTS assay to identify small molecule agonists of the farnesoid-X-receptor (FXR) signaling pathway - cell viability counter screen (AID 743218); note: nearly all actives have a fitted effect of over 45% in size
# How it was run: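 HEK 293T FXR-bla cells; 5 h pre-incubation, 16 h compound exposure at 37 C; LiveBLAzer substrate 2 h RT, then CellTiter-Glo 30 min RT, luminescence.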
# [16] = molecular target: Bile acid receptor (Homo sapiens) (UniProt Q96RI1); experiment: qHTS assay to identify small molecule agonists of the farnesoid-X-receptor (FXR) signaling pathway (AID 743220; active = well fitted activation curve with a large enough effect in the signal ratio in the repeat runs, not every such curve was filed as active; the % refers to the signal ratio)
# Bile acid receptor (Homo sapiens), sequence (Q96RI1 whole entry, looked up): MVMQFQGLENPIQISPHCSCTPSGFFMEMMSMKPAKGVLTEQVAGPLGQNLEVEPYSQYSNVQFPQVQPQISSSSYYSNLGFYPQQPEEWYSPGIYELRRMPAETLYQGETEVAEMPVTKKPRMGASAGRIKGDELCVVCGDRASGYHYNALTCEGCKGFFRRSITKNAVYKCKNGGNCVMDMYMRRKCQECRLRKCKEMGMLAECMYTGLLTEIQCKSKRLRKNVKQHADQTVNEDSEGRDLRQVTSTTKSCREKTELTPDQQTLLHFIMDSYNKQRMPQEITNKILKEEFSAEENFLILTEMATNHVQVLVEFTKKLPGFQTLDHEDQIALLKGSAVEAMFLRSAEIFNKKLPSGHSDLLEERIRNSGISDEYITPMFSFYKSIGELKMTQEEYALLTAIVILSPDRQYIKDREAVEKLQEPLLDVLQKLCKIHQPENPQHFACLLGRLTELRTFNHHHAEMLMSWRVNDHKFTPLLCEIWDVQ
# How it was run: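 Beta-lactamase reporter under UAS control in GeneBLAzer FXR HEK 293T cells (5000/well) measured with LiveBLAzer FRET substrate after 2 h at room temperature. Compound exposure lasted 16 h at 37C.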
# [17] = qHTS assay for small molecule agonists of the antioxidant response element (ARE) signaling pathway (AID 743202; active = well fitted activation curve with a large enough effect in the signal ratio in the repeat runs, not every such curve was filed as active; the % refers to the signal ratio)
# How it was run: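 Agonist mode reporter screen: HepG2 cells with ARE-controlled beta-lactamase are incubated with test compounds for 16 h at 37 C, and beta-lactamase activity is measured as fluorescence of cleaved B/G FRET substrate.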
# [18] = qHTS assay for small molecule activators of the heat shock response signaling pathway (AID 743210; active = well fitted activation curve with a large enough effect in the signal ratio in the repeat runs, with a control signal flat, not every such curve was filed as active; the % refers to the signal ratio;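 note: HeLa cells with beta-lactamase reporter driven by heat shock elements; series mostly up to about 63 µM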)
# How it was run: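 Quantitative high-throughput format using an engineered HeLa line in which heat shock response elements drive beta-lactamase; after 5 h with compound, cells received a B/G FRET substrate and fluorescence was read.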
# [19] = molecular target: Bile acid receptor (Homo sapiens) (UniProt Q96RI1); experiment: qHTS assay to identify small molecule antagonists of the farnesoid-X-receptor (FXR) signaling pathway (AID 743217; active = well fitted inhibition curve with a large enough effect in the signal ratio in the repeat runs, not every such curve was filed as active; the % refers to the signal ratio)
# How it was run: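 HEK 293T FXR-UAS-bla, 5000 cells/well; compound + CDCA 50 uM final; 16 h, 37 °C; B/G FRET substrate 2 h RT; fluorescence.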
# [20] = molecular target: Vitamin D3 receptor (Homo sapiens) (UniProt P11473); experiment: qHTS assay to identify small molecule antagonists of the vitamin D receptor (VDR) signaling pathway (AID 743223; active = well fitted inhibition curve with a large enough effect in the signal ratio in the repeat runs, not every such curve was filed as active; the % refers to the signal ratio)
# How it was run: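 Cells carrying a VDR-driven beta-lactamase reporter (VDR-bla) were co-treated with compound and 3 nM final 1alpha,25-dihydroxyvitamin D3 for 16 h at 37C; reporter activity was measured as FRET substrate fluorescence after 2 h at room temperature.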
Compound,Potency [1],Potency [2],Potency [3],Potency [4],Potency [5],Potency [6],Potency [7],Potency [8],Potency [9],Potency [10],Potency [11],Potency [12],Potency [13],Potency [14],Potency [15],Potency [16],Potency [17],Potency [18],Potency [19],Potency [20]
CC(C)N(C(=O)CCl)c1ccccc1,inactive,38.6 µM (active) and 68.6 µM (active),inactive,3.89 µM (active) and 3.47 µM (active),49 µM (active) and 27.5 µM (active),6.86 µM (active) and 3.86 µM (active),12.3 µM (active) and 5.49 µM (active),49 µM (active) and 43.6 µM (active),inactive,inactive,inactive,,,,,,,,,
CCC(C)c1cccc(C(C)CC)c1O (stereo not drawn),inactive,inactive,inactive,inactive,inactive,inactive,inactive,inactive,inactive,inactive,,inactive,inactive,inactive,inactive,inactive,,,,
O=[N+]([O-])c1ccccc1-c1ccccc1,inactive,inactive,inactive,inactive,inactive,inactive,inactive,inactive,inactive,,inactive,,inactive,,inactive,,inactive,,,
CCNS(=O)(=O)C(F)(F)C(F)(F)C(F)(F)C(F)(F)C(F)(F)C(F)(F)C(F)(F)C(F)(F)F,inactive,inactive,inactive,inactive,inactive,,,,inactive,inactive,inactive,inactive,inactive,inactive,inactive,inactive,,inactive,inactive,inactive
CC(Cc1ccc(O)cc1)NCC(O)c1cc(O)cc(O)c1 (stereo not drawn),inactive,inactive,inactive,inactive,inactive,inactive,inactive,,inactive,inactive,,inactive,,inactive,,inactive,inactive,inactive,inactive,
Cc1cnc2c(C(=O)O)c(Cl)ccc2c1,inactive,inactive,inactive,inactive,inactive,inactive,inactive,inactive,inactive,,inactive,,inactive,,inactive,inactive,inactive,inactive,inactive,
CC1CCCC1,inactive,inactive,inactive,21.5 µM (active),inactive,inactive,,,inactive,inactive,,inactive,inactive,inactive,inactive,,,,,inactive
O=S1(=O)OCC2C(CO1)C1(Cl)C(Cl)=C(Cl)C2(Cl)C1(Cl)Cl (stereo not drawn),inactive,inactive,inactive,inactive,inactive,inactive,,,,,49 µM (active),inactive,,inactive,,inactive,,,,
CCCN,inactive,inactive,inactive,inactive,inactive,inactive,,,inactive,,inactive,,inactive,,,,inactive,inactive,,
CNC(=O)O/N=C(\C)C(C)S(C)(=O)=O (stereo not drawn),inactive,inactive,inactive,inactive,inactive,inactive,inactive,,inactive,inactive,inactive,inactive,inactive,inactive,inactive,inactive,inactive,inactive,inactive,inactive
CC(Cl)CCl (stereo not drawn),inactive,inactive,inactive,inactive,inactive,inactive,inactive,inactive,inactive,inactive,inactive,inactive,inactive,inactive,inactive,,inactive,inactive,,inactive
CN1[C@@H]2CC[C@H]1CC(O)C2 (stereo partly drawn),inactive,inactive,inactive,inactive,inactive,inactive,inactive,inactive,inactive,inactive,inactive,inactive,inactive,inactive,inactive,,inactive,inactive,,inactive
S=C=NCCc1ccccc1,54.6 µM (active),inactive,inactive,inactive,inactive,,55.1 µM (active),,,,,inactive,inactive,inactive,,,,,,inactive
ClC(Cl)C(Cl)(Cl)Cl,inactive,inactive,inactive,inactive,inactive,inactive,inactive,inactive,inactive,inactive,inactive,inactive,,inactive,inactive,inactive,inactive,,inactive,
[O]=[Cr][O][Cr]=[O],inactive,inactive,inactive,inactive,inactive,inactive,inactive,,inactive,inactive,inactive,,inactive,,inactive,inactive,inactive,,inactive,
CC(C)Br,inactive,inactive,inactive,inactive,inactive,inactive,inactive,,inactive,inactive,inactive,,inactive,,inactive,inactive,inactive,inactive,inactive,inactive
OCC(Br)CBr (stereo not drawn),inactive,inactive,inactive,inactive,inactive,inactive,,inactive,inactive,inactive,inactive,inactive,inactive,inactive,inactive,inactive,inactive,inactive,inactive,inactive
Clc1ccc(C(Cl)(Cl)Cl)cc1Cl,26.7 µM (active),inactive,inactive,inactive,inactive,inactive,inactive,inactive,inactive,inactive,inactive,inactive,inactive,inactive,,,,,,inactive
